Experimental data: the supplement of paper PMC3334620
In all, about 33,000 sequences were measured (“E-score (-0.5 to 0.5)”: median about -0.043, highest 2% from about 0.37 on). The sample as a whole holds a higher share of the highest values than the screen did.

The sequences below were run against T1, Upc2 (UniProt Q12151) (assay: PBM E-score (8-mer binding enrichment) (E-score (-0.5 to 0.5)); higher = stronger / more preferred TF binding). Settings: protein concentration: 200 nM; construct: GST-full length.
T1 sequence: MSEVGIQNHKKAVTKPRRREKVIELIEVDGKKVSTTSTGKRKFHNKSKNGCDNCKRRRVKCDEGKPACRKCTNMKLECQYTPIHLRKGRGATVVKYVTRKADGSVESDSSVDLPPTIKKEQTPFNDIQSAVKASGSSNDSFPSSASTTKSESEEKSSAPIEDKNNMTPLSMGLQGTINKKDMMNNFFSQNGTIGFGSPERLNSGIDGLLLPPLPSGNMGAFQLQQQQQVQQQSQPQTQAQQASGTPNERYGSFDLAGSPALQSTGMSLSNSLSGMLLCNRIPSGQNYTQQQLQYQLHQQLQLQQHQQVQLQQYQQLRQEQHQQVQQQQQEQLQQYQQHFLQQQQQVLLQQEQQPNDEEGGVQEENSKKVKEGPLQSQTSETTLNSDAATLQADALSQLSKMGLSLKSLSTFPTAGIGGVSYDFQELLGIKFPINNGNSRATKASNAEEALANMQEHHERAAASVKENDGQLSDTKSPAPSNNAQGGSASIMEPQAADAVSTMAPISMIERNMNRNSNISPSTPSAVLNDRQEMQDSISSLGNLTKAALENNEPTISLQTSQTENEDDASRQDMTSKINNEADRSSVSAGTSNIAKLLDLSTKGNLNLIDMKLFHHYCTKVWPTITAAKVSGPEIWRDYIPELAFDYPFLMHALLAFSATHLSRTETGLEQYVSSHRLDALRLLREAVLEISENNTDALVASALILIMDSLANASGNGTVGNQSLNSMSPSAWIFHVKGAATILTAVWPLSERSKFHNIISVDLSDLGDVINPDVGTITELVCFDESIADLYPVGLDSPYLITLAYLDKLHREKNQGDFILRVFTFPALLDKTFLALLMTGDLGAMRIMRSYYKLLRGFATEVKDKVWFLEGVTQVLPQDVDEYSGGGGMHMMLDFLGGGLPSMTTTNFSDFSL
Description: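 Universal 'all 10-mer' protein binding microarrays (Agilent AMADID 015681) probed with GST-tagged S. cerevisiae TFs (full-length or DBD) made by in vitro transcription/translation (PURExpress), about 100-200 nM. Bound TF was detected with fluorescent anti-GST. Each ungapped 8-mer (which stands for itself and its reverse complement) is scored by the PBM enrichment score (E-score), a modified Wilcoxon-Mann-Whitney statistic from -0.5 to +0.5, computed with the Universal PBM Analysis Suite. Scale: above 0.35 generally sequence-specific binding.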

Sequence	PBM E-score
AAAAAGTT	-0.0419
ATTAAACC	-0.0396
GACAACCC	0.0735
GTGGTTGA	-0.0855
ATCGTGAG	-0.165
AGTGAACT	-0.117
AAGGTACG	0.393
GTGGATAA	-0.151
CAAGGTTA	0.0313
CGACTGAA	0.184
CACGAGCC	0.0758
TAAACGTA	0.407
TACGATGA	0.433
AGAAGCGG	-0.222
AGCCGTAA	0.279
ACGTTCCA	0.116
AGTTTACC	0.0436
GCTCATCA	-0.195
AACATCCA	-0.0529
AGACGACC	0.132
ACGTACCG	0.272
CCGGAACA	-0.189
CTTCGTCA	-0.0302
CTCGAACA	-0.00626
CACTTTCA	-0.151

Sequence	PBM E-score
CCAAACGG	0.365
GGCAGGAA	-0.24
CTCAATAA	-0.213
GATCTTAA	0.159
GAGGGGAC	-0.152
CTCGGTTA	0.381
GGTTGCTA	-0.126
AAATCGTC	0.14
CATCGTGA	0.0225
CAGAACGC	-0.0286
CAACGGGC	0.00552
ACACGAGT	0.162
CCATACAA	-0.09
ATATAATC	-0.158
AGTTTCAT	0.0688
CACGACTA	-0.0651
TGAAAAAA	0.0284
GAACGATA	0.402
AGTTTGGC	-0.015
CTAGCCCA	-0.335
CATTCGCA	0.0275
CATATCAG	-0.165
ACGTTTAT	0.313
AACGTACA	0.266
GCGTTTAC	0.372

Sequence	PBM E-score
CGATTGAA	0.0171
CCTCTGTA	0.0279
TGCGACAA	0.141
AGCGGGTC	-0.0751
ACACCAGC	-0.111
CTAAACTC	0.0155
ACTCGGAT	0.252
GATAGAAA	0.0471
AAACGTGG	0.255
CGAGAGAA	0.113
ATAGAGGC	-0.0461
ATACGGCC	0.416
GGATCGTA	0.422
TCCAGCCA	-0.231
CGATTTGC	-0.0413
CTACAATC	0.0566
AGGCCGTA	0.355
ATACGATC	0.465
CGCGTTCA	0.242
ACTGACTC	-0.192
AGTTCAGA	-0.0704
GGACGACA	-0.266
CGCTAAAC	0.345
GGGTTCAA	-0.157
ACTGCGCC	-0.147

Sequence	PBM E-score
CGGATACA	0.201
CGGTTACA	0.156
ATATACAC	0.193
CTCGCCCA	-0.102
ATTTACGC	0.154
CCTCTATC	-0.122
TATCCATA	0.2
AACAGGTC	0.056
CCGACGGA	-0.0042
ACTCGTTA	0.35
AAGAACGA	0.408
AGTATGAA	0.00208
GGATCGAA	0.211
AGTCGTTC	0.41
CACGATCG	0.125
CTATACCC	0.0307
TCCGAAGA	0.0352
CCCCAAGG	-0.378
CGGTTTAG	0.161
CGGAACGA	0.468
AGAGGCCT	-0.0685
CAGTGCTA	-0.0362
AGACGACG	0.237
AGTGCGAT	0.0239
AGACCCCA	-0.148

Sequence	PBM E-score
AAGCGTAT	0.33
GAACGAAA	0.416
AACTCGTC	0.0662
AGTTCAAG	0.129
GCCGAGAA	0.068
ACTGTGCG	0.134
GTGTTCAA	-0.00045
AAACGACA	0.479
AACATTGT	0.0538
GGCTAACC	-0.0479
CCCGTACG	0.393
ATCTGTAA	-0.0759
AACACCTT	0.0752
CGTACACA	0.418
CAGAATTA	-0.0215
CCTTTAAG	-0.158
AACGAAAA	0.368
ATCATCTG	-0.129
CACTCGAA	0.0152
AACGCTAT	0.0885
ACGTAAAA	0.268
AGATACGA	0.454
CCGATACC	-0.00432
CGTACCAA	0.392
GGGTCGTA	0.42

Sequence	PBM E-score
CGTTACGA	0.417
CCGTAGCA	0.0702
CCGTTCCC	0.385
ACCTCGTG	0.2
AACCATAA	-0.0292
CGTTTACC	0.449
GGGAACAA	0.0652
CGTTCAGA	0.372
GGCCATGA	-0.134
GAGGGGGA	-0.0209
CGTTTGCA	0.395
ATCGGTTA	0.333
GAGGTTTA	0.0651
CACGAGAC	0.0139
CCTAAACA	-0.063
ACTTTATA	0.127
CAAACGGA	0.318
CTCCCAAA	-0.0646
TACGTAGA	0.18
ACACGACG	0.267
CCCAGCCA	-0.0649
GTTTCGGA	0.219
AATTATGC	0.0912
CGACACAG	0.122
CGACTCTA	0.0472

Sequence	PBM E-score
CAGTAACA	-0.0459
AACCGTAA	0.233
CAGGTCGC	0.0637
ACGTCGTG	0.0636
AAACGAAA	0.46
CAACTGCG	-0.0371
CATGCTAA	-0.2
CCACTGTA	0.0804
GTAGGAAC	0.13
GGTTATAC	0.383
AACGATCT	0.381
AAACGATT	0.449
CTCGTAGC	0.4
ATCTAGCA	-0.206
TAACTCAA	-0.0155
AATTTGTC	0.0333
CCCTAGCA	-0.26
ACATTCGT	0.375
TAATCGAA	0.226
GGTTTAAC	0.138
GAATACGC	0.175
GACTCGTA	0.436
AGACCGTA	0.287
AAGCTAGA	-0.166
TAACGTTA	0.102

Sequence	PBM E-score
ACGTAACA	-0.0115
TGTTAGAA	-0.177
ATTGTATC	-0.2
AGTGGTCC	-0.123
GACGAACA	0.0681
CTAACCGA	0.37
AACGCTAG	-0.089
ATATCGTG	0.0382
ATCTGGTA	0.044
CCGAGTAC	0.196
CTAAGCGC	0.14
GGCTTTTA	-0.157
CAACTTCA	-0.0217
CGGTATAA	0.267
CATGTTAA	0.0636
ACGACGTA	0.413
CGACGACA	0.173
GATCAATC	-0.104
CGGCATAG	-0.0559
CAACGAAA	0.221
CAGTACGA	0.411
AAACGAGA	0.469
ACTATACA	0.11
GTTACGAA	0.409
TCGTACAA	0.487

Sequence	PBM E-score
ACGATCGG	0.295
CTAGTGAA	-0.126
GAGTCAAA	-0.229
CAAACGCA	0.258
AGTACACG	0.198
AAGGCACC	-0.24
AGCTCTCA	-0.214
ATCTCGTA	0.464
AATGAGTC	-0.0524
AGAATCAG	-0.0805
AAAACGAC	0.375
CACGATCA	-0.0545
CGGAACGC	0.243
ATTACCGC	0.0457
GATTCACC	-0.129
ATGAACGA	0.459
GTACGGAC	0.35
CGGATTTA	0.0862
CCCAAGCG	-0.031
AAAACGAA	0.283
ACTGAGAT	-0.184
AAGACTCA	-0.172
CGCTTACA	0.178
CTACGGGA	0.00845
AAGACTGG	-0.109

Sequence	PBM E-score
ATAAACGG	0.434
CGGTCGTC	0.0119
ACGTTTTG	-0.0436
CCAATCCG	-0.0814
AGTCGTGC	-0.127
ACACTACC	-0.098
TCTTGAAA	0.0803
CGCCGTAC	0.408
ACCAGGAC	-0.0418
TGAACTCA	-0.00504
ATCGTACG	0.435
ACTAAGAA	-0.0494
ACGTTCCC	0.0935
CCGTAACA	0.22
AACGTTCA	0.212
TACGAGCA	0.465
CCACGAGA	-0.277
ATACGGAT	0.357
AGTTACGC	0.0981
AACCGGCT	-0.239
ACGAGGTC	0.371
GGATCGGA	0.0439
ACGGTGGG	0.134
GACGATCA	-0.0322
AATACGAC	0.435

Sequence	PBM E-score
ACCATACG	0.399
TGTCGGAA	0.0576
GATACAAA	0.106
ATCGTTCA	0.443
CGAAACGC	0.15
AGCTTTAC	0.192
AGTACATA	-0.0422
CACGACCG	0.00924
CACGTAGA	0.0732
AAAAAACA	-0.00292
CGGCCGTA	0.378
AGAGAATG	0.0339
CAGGTACC	-0.112
CGGTAAAC	0.206
ATATATAA	0.141
AGTTCCGC	0.0626
CCCCGTAA	0.308
AAATCTAA	-0.16
CGTCTATA	0.0202
CTTCTCGA	-0.187
CGTAAATC	0.352
GCCTGCCA	-0.317
AAGCTCAC	-0.0662
CTACAAGA	-0.194
AAAATCCT	0.0605

Sequence	PBM E-score
ATAAGTCC	-0.0003
GCGTACAA	0.324
CGCGTATC	0.253
CTCGAGCC	0.135
GATCGTAC	0.442
CCGTACTA	0.282
GCCACAGA	-0.149
ACATACGT	0.239
ACCAGTGG	-0.247
AACGATAA	0.381
CCTACGCA	-0.196
CGTACAAC	0.439
CGCAACGC	0.0437
AGTGTCAG	-0.0575
AGCGTTCC	0.117
CTAGTGTC	0.0134
AAACGACC	0.458
GGTCTGTA	0.0803
ATAGATCC	-0.0535
CGGCGCTC	0.16
CCCAAACG	0.431
CGTATATA	0.458
AACCTGTA	0.118
TCAGTCCA	-0.272
CACGAAGG	0.00451

Sequence	PBM E-score
CAGCTATA	0.0617
ACACGGGC	-0.0605
CGGTACCA	-0.0953
CATACGCC	0.307
CGGATACG	0.408
CTTGGCCC	-0.171
CGCCAGCA	-0.169
ATCTAAGA	-0.179
ACGCACGT	0.144
GATACGAC	0.468
CACGTAGC	-0.0699
GACGATGC	-0.0158
ACTAGAGC	-0.0879
CTAAGCGA	0.416
GCGAGTAC	0.204
GTACGCGA	0.347
CCCGTATA	0.479
CACGTAAC	0.039
AACGAGCT	0.438
GGCATAAC	-0.0916
ACGTATCG	0.22
CGCATTCA	-0.00072
ACCGTTTG	0.333
AAGTTATT	0.045
CGTATAAA	0.477

Sequence	PBM E-score
AGTATATG	0.0175
ACCGTACC	0.366
GCCAGACC	-0.138
AAACGGCA	0.37
CGTTTAAG	0.468
CTTTACGC	0.332
AAATAGAA	-0.0216
CCTCGGAC	0.199
CCCTATCA	-0.325
CCCTGCGC	-0.276
ACATAGTG	-0.128
CAGCACAA	0.0156
TAATGTAA	-0.0142
CCGTATGA	0.392
ATAAAAAG	0.0686
CAAAGAAC	-0.0158
ATCGTTAG	0.239
ACGAGCGG	0.369
ACTTCGTA	0.429
